Data published in PubChem BioAssay (NCATS).
Inconclusive results are not listed. The source made the active and inactive calls. The call rests on the fitted dose curve; in most records, active means well fitted curve in the direction sought with a large enough effect; inconclusive means small, poorly fitted or top-dose-only effect, or another doubt; inactive means no such curve, though single readings can be large; an effect the other way counts as inactive or inconclusive.

Legend:
[1] = target: Single-stranded DNA cytosine deaminase (Homo sapiens) (UniProt Q9GZX7); assay: Validation qHTS assay for inhibitors of Activation Induced Cytidine Deaminase (AID): AID signal (AID 1347429); further: on the % scale 0 is the no-effect control and ±100 the full control effect
Chain of Single-stranded DNA cytosine deaminase (Homo sapiens) (Q9GZX7 whole entry, looked up): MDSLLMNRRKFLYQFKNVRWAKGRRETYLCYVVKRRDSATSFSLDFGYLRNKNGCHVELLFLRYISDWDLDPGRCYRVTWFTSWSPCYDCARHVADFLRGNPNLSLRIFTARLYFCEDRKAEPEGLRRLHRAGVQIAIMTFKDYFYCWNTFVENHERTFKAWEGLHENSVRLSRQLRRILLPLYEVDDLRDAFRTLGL
Summary of the method: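 AID and UDG were combined and compounds added at final up to 114 uM, then DJC20/DJC23 FRET substrate was added for 4 hr at room temperature. NaOH was then added for 30 min before fluorescence was read at 540/590 nm.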

[2] = Primary qHTS for inhibitors of La Crosse Virus (LACV) - induced cell death in SH-SY5Y cells (AID 1508616); further: potency means the concentration at half of the fitted maximal effect
Summary of the method: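 Luminescent ATP readout (ATPLite 1step, 5 min room temperature) measured rescue from LACV-induced death after 6 days of infection at 0.01 MOI; normalized to infected DMSO wells and uninfected DMSO wells.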

[3] = target: Calcium and integrin-binding protein 1 (Homo sapiens) (UniProt Q99828); assay: Validation qHTS for Identification of Calcium Integrin Binding protein 1 (CIB1) Competitor (AID 1508618); further: on the % scale 0 is the no-effect control and ±100 the full control effect
Chain of Calcium and integrin-binding protein 1 (Homo sapiens) (Q99828 whole entry, looked up): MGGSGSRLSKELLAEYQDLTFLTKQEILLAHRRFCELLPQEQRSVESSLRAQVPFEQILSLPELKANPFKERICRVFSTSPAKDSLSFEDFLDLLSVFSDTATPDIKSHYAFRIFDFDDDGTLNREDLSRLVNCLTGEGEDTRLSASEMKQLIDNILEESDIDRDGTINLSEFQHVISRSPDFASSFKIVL
Summary of the method: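 Fluorescence polarization with 1 uM CIB1-GST and 100 nM FITC-alphaIIb peptide in HEPES pH 7.4, NaCl, 5 mM CaCl2, Tween20. Compounds at up to 114 uM final, preincubated with protein 15 min; read after 15 min more at RT.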

[4] = Primary qHTS for small molecule stabilizers of the endoplasmic reticulum resident proteome: Secreted ER Calcium Modulated Protein (SERCaMP) assay (AID 1508630); further: potency means the concentration at half of the fitted maximal effect
Summary of the method: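 GLuc-SERCaMP-expressing SH-SY5Y cells, pretreated 16 h with compound, are challenged with thapsigargin to empty ER calcium stores; after 4 h, coelenterazine is added directly to the medium and luminescence is imaged.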

[5] = target: Papain (Carica papaya) (UniProt P00784); assay: Primary qHTS assay for inhibitors of the protease papain (AID 1645873);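 further: papain turnover of Z-FR-AMC read as the AMC fluorescence gain over 10 min; series mostly up to about 50 µM; on the % scale 0 is the no-effect control and ±100 the full control effect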
Chain of Papain (Carica papaya) (P00784 whole entry, looked up): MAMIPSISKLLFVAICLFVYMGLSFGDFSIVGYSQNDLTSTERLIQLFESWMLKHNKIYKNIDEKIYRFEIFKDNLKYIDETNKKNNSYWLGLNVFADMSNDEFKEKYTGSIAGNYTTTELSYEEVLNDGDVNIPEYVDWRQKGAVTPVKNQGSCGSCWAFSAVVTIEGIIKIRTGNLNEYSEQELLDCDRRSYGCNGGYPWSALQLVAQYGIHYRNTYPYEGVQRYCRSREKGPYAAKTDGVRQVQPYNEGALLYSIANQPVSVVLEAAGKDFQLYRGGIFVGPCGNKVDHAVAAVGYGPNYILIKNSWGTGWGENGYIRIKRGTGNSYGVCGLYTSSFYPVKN

[6] = Counterscreen qHTS for small molecule stabilizers of the endoplasmic reticulum resident proteome: GLuc-NoTag assay (AID 1508627);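 further: SH-SY5Y cells given compound then 100 nM thapsigargin to empty ER calcium; series mostly up to about 76 µM; 0% = thapsigargin alone and -100% = DMSO vehicle control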
Summary of the method: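 Luminescence of Gaussia luciferase secreted into the medium (coelenterazine, 0.07x final, unlysed cells) was the read-out. Human SH-SY5Y neuroblastoma cells constitutively secreting untagged GLuc received compound for 19 h, then 100 nM thapsigargin for 4 h.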

[7] = Cell Viability qHTS for small molecule stabilizers of the endoplasmic reticulum resident proteome (AID 1508629); conditions: cell viability counter-screen, 100 nM thapsigargin for final 4 h;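 further: human SH-SY5Y neuroblastoma cells carrying the GLuc-SERCaMP reporter; compound exposure about 46 h in total before the viability read; on the % scale 0 is the no-effect control and ±100 the full control effect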
[8] = target: N-terminal Xaa-Pro-Lys N-methyltransferase 1 (Homo sapiens) (UniProt Q9BV86); assay: Confirmatory qHTS for Inhibitors of N-terminal methyltransferase 1 (NTMT1): MTaseGlo Assay (AID 1645874); conditions: NTMT1 enzyme, MTase-Glo SAH luminescence; further: potency means the concentration at half of the fitted maximal effect; nearly all actives have a fitted effect of over 65% in size
Chain of N-terminal Xaa-Pro-Lys N-methyltransferase 1 (Homo sapiens) (Q9BV86 whole entry, looked up): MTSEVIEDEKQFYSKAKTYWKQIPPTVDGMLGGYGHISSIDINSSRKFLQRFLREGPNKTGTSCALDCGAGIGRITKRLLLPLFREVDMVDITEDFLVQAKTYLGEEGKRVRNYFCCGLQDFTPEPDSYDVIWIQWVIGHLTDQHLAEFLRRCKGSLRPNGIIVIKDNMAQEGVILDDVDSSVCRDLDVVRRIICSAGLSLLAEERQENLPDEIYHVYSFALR
Summary of the method: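 NTMT1 (125 nM) preincubated 15 min with compound and 100 uM SAM, then 1 uM SPKRIA peptide added for 30 min at room temperature. SAH detected by MTase-Glo luminescence; normalized to no-enzyme and DMSO controls, fitted to 4-parameter Hill.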

[9] = Primary qHTS for inhibitors of nuclear receptor binding SET domain protein 2 (NSD2) in an isogenic RCH-ACV NSD2 p.E1099K mutant (9B) (AID 1645876); further: potency means the concentration at half of the fitted maximal effect; nearly all actives have a fitted effect of over 70% in size
[10] = Primary qHTS for inhibitors of nuclear receptor binding SET domain protein 2 (NSD2) in an RCH-ACV wild type WT cells (2C) (AID 1645877); further: potency means the concentration at half of the fitted maximal effect; nearly all actives have a fitted effect of over 70% in size
[11] = target: Rap guanine nucleotide exchange factor 3 (Homo sapiens) (UniProt O95398); assay: Confirmatory qHTS for antagonist of cAMP-regulated guanine nucleotide exchange factor 3 (EPAC1) (AID 1645880); further: potency means the concentration at half of the fitted maximal effect; nearly all actives have a fitted effect of over 55% in size
Chain of Rap guanine nucleotide exchange factor 3 (Homo sapiens) (O95398 whole entry, looked up): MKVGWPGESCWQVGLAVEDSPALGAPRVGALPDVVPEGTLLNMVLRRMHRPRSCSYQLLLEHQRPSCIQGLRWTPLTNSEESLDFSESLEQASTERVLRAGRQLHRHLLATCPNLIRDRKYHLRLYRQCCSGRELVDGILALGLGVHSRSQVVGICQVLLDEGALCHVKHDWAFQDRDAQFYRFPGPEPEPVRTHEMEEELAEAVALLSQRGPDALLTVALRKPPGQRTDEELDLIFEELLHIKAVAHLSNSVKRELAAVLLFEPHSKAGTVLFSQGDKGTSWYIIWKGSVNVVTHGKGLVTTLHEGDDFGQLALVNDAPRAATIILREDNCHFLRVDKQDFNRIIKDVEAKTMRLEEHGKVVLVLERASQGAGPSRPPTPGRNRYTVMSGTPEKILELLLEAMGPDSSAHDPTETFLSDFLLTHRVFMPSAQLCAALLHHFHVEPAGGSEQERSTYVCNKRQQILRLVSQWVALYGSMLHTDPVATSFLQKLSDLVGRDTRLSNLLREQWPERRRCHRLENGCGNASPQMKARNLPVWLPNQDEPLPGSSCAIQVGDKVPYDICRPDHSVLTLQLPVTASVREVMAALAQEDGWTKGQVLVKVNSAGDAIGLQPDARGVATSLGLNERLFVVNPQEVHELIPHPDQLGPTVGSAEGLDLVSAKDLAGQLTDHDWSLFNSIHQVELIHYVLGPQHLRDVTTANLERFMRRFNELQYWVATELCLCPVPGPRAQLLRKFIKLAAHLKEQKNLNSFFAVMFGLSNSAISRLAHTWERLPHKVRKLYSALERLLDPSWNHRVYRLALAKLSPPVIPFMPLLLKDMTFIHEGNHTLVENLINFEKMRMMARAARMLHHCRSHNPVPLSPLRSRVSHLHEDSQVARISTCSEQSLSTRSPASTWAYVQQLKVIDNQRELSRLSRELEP
Summary of the method: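 Nucleotide exchange uses 100 nM EPAC1, 250 nM RAP1B-BODIPY-GDP and 50 uM GDP, with compounds in a concentration-titration series. After 5 min at room temperature, fluorescence (480 nm ex/540 nm em) is read every 5 min for 30 min. Data are normalized to control ATA and DMSO.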

[12] = target: Rap guanine nucleotide exchange factor 3 (Homo sapiens) (UniProt O95398); assay: Confirmatory qHTS for agonist of cAMP-regulated guanine nucleotide exchange factor 3 (EPAC1) (AID 1645881);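 further: EPAC1 catalysed release of BODIPY-GDP from Rap1B seen as fluorescence loss; 100% = effect of cAMP agonist control; nearly all actives have a fitted effect of over 75% in size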
[13] = target: Rap guanine nucleotide exchange factor 4 (Homo sapiens) (UniProt Q8WZA2); assay: Confirmatory qHTS for agonist of cAMP-regulated guanine nucleotide exchange factor 4 (EPAC2) (AID 1645884);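 further: nucleotide exchange releases bodipy-GDP from Rap1 and this lowers its fluorescence; on the % scale 0 is the no-effect control and ±100 the full control effect; nearly all actives have a fitted effect of over 65% in size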
Chain of Rap guanine nucleotide exchange factor 4 (Homo sapiens) (Q8WZA2 whole entry, looked up): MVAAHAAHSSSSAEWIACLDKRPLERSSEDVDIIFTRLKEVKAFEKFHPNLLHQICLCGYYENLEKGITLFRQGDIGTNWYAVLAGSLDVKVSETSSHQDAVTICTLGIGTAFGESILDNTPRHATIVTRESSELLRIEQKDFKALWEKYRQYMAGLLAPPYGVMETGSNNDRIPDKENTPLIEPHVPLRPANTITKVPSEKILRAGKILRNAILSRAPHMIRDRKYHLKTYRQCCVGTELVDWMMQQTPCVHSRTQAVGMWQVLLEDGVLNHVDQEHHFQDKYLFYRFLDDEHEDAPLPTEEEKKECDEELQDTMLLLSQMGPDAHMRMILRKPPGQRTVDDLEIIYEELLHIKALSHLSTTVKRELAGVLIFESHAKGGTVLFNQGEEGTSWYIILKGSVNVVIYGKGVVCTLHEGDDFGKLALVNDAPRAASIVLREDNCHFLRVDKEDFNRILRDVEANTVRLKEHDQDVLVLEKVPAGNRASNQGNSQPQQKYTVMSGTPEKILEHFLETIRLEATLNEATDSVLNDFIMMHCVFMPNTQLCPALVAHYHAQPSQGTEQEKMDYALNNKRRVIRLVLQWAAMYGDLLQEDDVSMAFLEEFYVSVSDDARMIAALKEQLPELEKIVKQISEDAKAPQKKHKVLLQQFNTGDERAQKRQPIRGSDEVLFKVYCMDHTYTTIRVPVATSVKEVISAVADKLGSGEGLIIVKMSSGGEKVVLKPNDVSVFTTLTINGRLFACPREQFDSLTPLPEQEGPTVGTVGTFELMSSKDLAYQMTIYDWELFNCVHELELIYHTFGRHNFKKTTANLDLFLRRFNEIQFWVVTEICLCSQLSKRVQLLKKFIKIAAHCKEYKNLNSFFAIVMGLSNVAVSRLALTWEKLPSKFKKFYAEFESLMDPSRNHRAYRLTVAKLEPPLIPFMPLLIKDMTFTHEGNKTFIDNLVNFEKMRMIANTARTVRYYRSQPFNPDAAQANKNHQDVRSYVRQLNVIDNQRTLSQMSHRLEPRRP

[14] = Confirmatory qHTS for small molecule stabilizers of the endoplasmic reticulum resident proteome: Secreted ER Calcium Modulated Protein (SERCaMP) assay (AID 1508628);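 further: SH-SY5Y cells given compound 16 h then thapsigargin 100 nM for 4 h; series mostly up to about 76 µM; on the % scale 0 is the no-effect control and ±100 the full control effect; nearly all actives have a fitted effect of over 40% in size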
Summary of the method: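 We seeded SH-SY5Y-GLuc-SERCaMP cells, added compounds (three concentrations in the primary run, eleven up to 76.6 uM in confirmation), incubated 16 h, depleted ER calcium with thapsigargin, and read luciferase 4 h later.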

Oc1ccc(C2CNCc3sccc32)cc1O (stereo not given)
inactive: Potency [1] | Potency [2] | outcome [3] | Potency [4] | Potency [5]

COc1ccccc1N1CCN(CCCCNS(=O)(=O)c2cccc3c(N(C)C)cccc23)CC1
inactive: Potency [1] | Potency [2]

COc1cc2nc(N3CCN(C(=O)OCc4ccccc4)C(C(=O)NC(C)(C)C)C3)nc(N)c2cc1OC (stereo not given)
inactive: Potency [1] | Potency [2]

CSc1ccccc1N1CCN(CCCCCC(=O)NC2CCCc3ccccc32)CC1 (stereo not given)
inactive: Potency [1] | Potency [2] | outcome [3] | Potency [4] | Potency [5]

CC1CN(S(=O)(=O)c2cccc3cnccc23)CCN1 (stereo not given)
inactive: Potency [1] | Potency [2] | outcome [3] | Potency [6] | max response [7] 32.3% | Potency [5]

O=C1NC(=O)/C(=C/c2ccc(-c3ccc(F)cc3O)o2)S1
inactive: Potency [1] | Potency [2] | outcome [3] | Potency [4] | Potency [5] | Potency [12] | Potency [13]
active: Potency [8] 34.5 µM | Potency [9] 14.8 µM | Potency [10] 10.5 µM | Potency [11] 55.9 µM

CC1(C)CCC=[N+]1[O-]
inactive: Potency [1] | Potency [2] | outcome [3] | Potency [4] | Potency [5]

CC(C)ON([C@@H](C(=O)NO)C(C)C)S(=O)(=O)c1ccc(-c2ccccc2)cc1
inactive: Potency [1]

Cc1nc2sccn2c(=O)c1CCN1CCC(=C(c2ccccc2)c2ccc(F)cc2)CC1
inactive: Potency [1] | Potency [2]

CSc1nc(N)c2ncn([C@@H]3O[C@H](COP(=O)(O)OP(=O)(O)OP(=O)(O)O)[C@@H](O)[C@H]3O)c2n1
inactive: Potency [1] | Potency [2] | outcome [3] | Potency [4] | Potency [5]

CC[C@@H](C)[C@H]1O[C@]2(CC[C@H]1C)C[C@@H]1C[C@@H](CC=C(C)[C@@H](O[C@H]3C[C@H](OC)[C@@H](O[C@H]4C[C@H](OC)[C@@H](O)[C@H](C)O4)[C@H](C)O3)[C@@H](C)C=CC=C3CO[C@@H]4[C@H](O)C(C)=C[C@@H](C(=O)O1)[C@]34O)O2
inactive: Potency [1] | Potency [2] | outcome [3] | Potency [4] | Potency [5]

Nc1ncnc2c1ncn2[C@@H]1O[C@H](COP(=O)(O)CP(=O)(O)OP(=O)(O)O)[C@@H](O)[C@H]1O
inactive: Potency [1] | Potency [2] | outcome [3] | Potency [4] | Potency [5]

N#C/C(=C\c1ccc(-c2cc(Cl)ccc2Cl)o1)C(=O)Nc1cccc2ncccc12
inactive: Potency [1] | Potency [2] | outcome [3] | Potency [5]

COc1cc2c(CCNC(C)=O)c[nH]c2cc1Cl
inactive: Potency [1] | Potency [2] | outcome [3] | Potency [4] | Potency [5]

N.N.O=C(O)C1(C(=O)O)CCC1.[Pt]
inactive: Potency [1] | Potency [2]

COc1ccc(NC(=O)/C=C/c2ccc(Cl)cc2)cc1
inactive: Potency [1] | Potency [2] | outcome [3] | Potency [4] | Potency [5]

CNC(=O)[C@H]1O[C@@H](n2cnc3c(NCc4ccc(N)cc4)ncnc32)[C@H](O)[C@@H]1O
inactive: Potency [1] | Potency [2] | outcome [3] | Potency [4] | Potency [5]

COc1ccccc1CNCCCCCCNCCCCCCCCNCCCCCCNCc1ccccc1OC
inactive: Potency [1] | Potency [2] | outcome [3] | Potency [4]

NC(=S)c1ccc[n+]([C@@H]2O[C@@H](COP(=O)([O-])OP(=O)(O)OC[C@H]3O[C@@H](n4cnc5c(N)ncnc54)[C@H](OP(=O)(O)O)[C@@H]3O)C(O)C2O)c1 (stereo not given in full)
inactive: Potency [1] | Potency [2] | outcome [3] | Potency [6] | Potency [14] | Potency [5]

Clc1ccc(N2CCN(Cc3c[nH]c4ncccc34)CC2)cc1
inactive: Potency [1] | Potency [2] | outcome [3] | Potency [4] | Potency [5]

NC[C@@H]1O[C@H](C23CC4CC(CC(C4)C2)C3)Cc2c1ccc(O)c2O
inactive: Potency [1] | Potency [2] | outcome [3] | Potency [4] | Potency [5]

CCCCCCCC/C=C\CCCCCCCC(=O)NCCO
active: Potency [4] 12.6 µM
inactive: Potency [1] | Potency [2] | outcome [3] | Potency [6] | Potency [14] | max response [7] 21.6% | Potency [5]

Cc1ccc(S(=O)(=O)/C=C/C#N)cc1
active: Potency [2] 1.41 µM
inactive: Potency [1] | outcome [3] | Potency [4] | Potency [5]

CNc1ncnc2c1ncn2[C@@H]1O[C@H](CO)[C@@H](O)[C@H]1O
inactive: Potency [1] | Potency [2] | outcome [3] | Potency [4] | Potency [5]

C[N+](C)(C)CCOP(=O)(O)OP(=O)([O-])OC[C@H]1O[C@@H](n2ccc(N)nc2=O)[C@H](O)[C@@H]1O
inactive: Potency [1] | Potency [2] | outcome [3] | Potency [4] | Potency [5]

CC(=O)N[C@H](C(=O)O)C(C)(C)SN=O
inactive: Potency [1] | Potency [2] | outcome [3] | Potency [4] | Potency [5]

N#C/C(=C\c1ccc(O)c(O)c1)C(=O)c1ccc(O)c(O)c1
active: Potency [11] 0.794 µM
inactive: Potency [1] | Potency [2] | outcome [3] | Potency [6] | Potency [12] | activation [13] 1.63% [at 17.1 µM, percent relative to cAMP agonist control]
